# According to paper PMC8384837, “Expanding the binding specificity for RNA recognition by a PUF domain”:
# Residue numbers refer to the chain shown, from its start.
# Tests used:
# Assay in all cases: yeast three-hybrid, YBZ-1, SC-Leu-His + 0.5 mM 3-AT, 4 days
# Conditions in all cases: tags: N-Gal4 AD-HA kept; label: inside an RPR1-promoter hybrid RNA with tandem MS2 sites; ssRNA
# PUM1 PUF domain R2-IWD = PUM1 PUF domain R2-IWD (Homo sapiens, UniProt Q14671 828-1176, N899I;Y900W;Q903D)
# Procedure, shortened: (§1)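 The interaction score is the logarithmic change in variant frequency from input to selection. It uses log2, with a pseudocount of 1 for absent variants, and frequencies came from PCR-amplified, Illumina-sequenced repeat regions. The libraries were Pumilio-1 PUF domains randomized at the three base-contacting residues per repeat, co-expressed with matching RNA elements in strain YBZ-1 (LexA–MS2 coat fusion, HIS3 reporter). Plating lasted four days on SC-Leu (input) or SC-Leu-His + 0.5 mM 3-AT (selection).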
# PUM1 PUF domain R2-VFR = PUM1 PUF domain R2-VFR (Homo sapiens, UniProt Q14671 828-1176, N899V;Y900F;Q903R)
# Procedure, shortened: as §1
# PUM1 PUF domain R2-VHP = PUM1 PUF domain R2-VHP (Homo sapiens, UniProt Q14671 828-1176, N899V;Y900H;Q903P)
# Procedure, shortened: as §1
# PUM1 PUF domain R4-SPV = PUM1 PUF domain R4-SPV (Homo sapiens, UniProt Q14671 828-1176, N971S;H972P;Q975V)
# Procedure, shortened: as §1
# PUM1 PUF domain R4-ARM = PUM1 PUF domain R4-ARM (Homo sapiens, UniProt Q14671 828-1176, N971A;H972R;Q975M)
# Procedure, shortened: as §1
# PUM1 PUF domain R1-RTR = PUM1 PUF domain R1-RTR (Homo sapiens, UniProt Q14671 828-1176, S863R;R864T;Q867R)
# Procedure, shortened: as §1
# PUM1 PUF domain R5-RYR = PUM1 PUF domain R5-RYR (Homo sapiens, UniProt Q14671 828-1176, C1007R;R1008Y;Q1011R)
# Procedure, shortened: as §1
# PUM1 PUF domain R5-KYV = PUM1 PUF domain R5-KYV (Homo sapiens, UniProt Q14671 828-1176, C1007K;R1008Y;Q1011V)
# Procedure, shortened: as §1
# PUM1 PUF domain R7-RRS = PUM1 PUF domain R7-RRS (Homo sapiens, UniProt Q14671 828-1176, S1079R;N1080R;E1083S)
# Procedure, shortened: as §1
# PUM1 PUF domain R4-MNG = PUM1 PUF domain R4-MNG (Homo sapiens, UniProt Q14671 828-1176, N971M;H972N;Q975G)
# Procedure, shortened: as §1
# PUM1 PUF domain R3-EYE = PUM1 PUF domain R3-EYE (Homo sapiens, UniProt Q14671 828-1176, C935E;R936Y;Q939E)
# Procedure, shortened: as §1
# PUM1 PUF domain R3-CRD = PUM1 PUF domain R3-CRD (Homo sapiens, UniProt Q14671 828-1176, Q939D)
# Procedure, shortened: as §1
# PUM1 PUF domain R3-TYW = PUM1 PUF domain R3-TYW (Homo sapiens, UniProt Q14671 828-1176, C935T;R936Y;Q939W)
# Procedure, shortened: as §1
# PUM1 PUF domain R6-RWK = target: T1, PUM1 PUF domain R6-RWK (Homo sapiens, UniProt Q14671 828-1176, N1043R;Y1044W;Q1047K)
# T1 sequence: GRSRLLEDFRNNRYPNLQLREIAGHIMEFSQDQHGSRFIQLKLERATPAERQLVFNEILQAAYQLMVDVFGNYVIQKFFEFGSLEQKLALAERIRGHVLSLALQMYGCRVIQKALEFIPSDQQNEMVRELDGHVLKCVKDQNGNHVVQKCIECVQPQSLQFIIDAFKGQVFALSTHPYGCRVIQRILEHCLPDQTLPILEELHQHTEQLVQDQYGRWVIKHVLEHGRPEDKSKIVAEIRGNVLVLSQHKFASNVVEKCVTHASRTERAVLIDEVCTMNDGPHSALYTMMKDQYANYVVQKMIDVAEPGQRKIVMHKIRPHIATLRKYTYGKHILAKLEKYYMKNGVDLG
# Procedure, shortened: as §1
# PUM1 PUF domain R8-IWR = PUM1 PUF domain R8-IWR (Homo sapiens, UniProt Q14671 828-1176, N1122I;Y1123W;Q1126R)
# Procedure, shortened: as §1
# PUM1 PUF domain R4-PTC = PUM1 PUF domain R4-PTC (Homo sapiens, UniProt Q14671 828-1176, N971P;H972T;Q975C)
# Procedure, shortened: as §1
# PUM1 PUF domain R4-SNY = PUM1 PUF domain R4-SNY (Homo sapiens, UniProt Q14671 828-1176, N971S;H972N;Q975Y)
# Procedure, shortened: as §1
# PUM1 PUF domain R5-EVC = PUM1 PUF domain R5-EVC (Homo sapiens, UniProt Q14671 828-1176, C1007E;R1008V;Q1011C)
# Procedure, shortened: as §1
# PUM1 PUF domain R7-AVK = PUM1 PUF domain R7-AVK (Homo sapiens, UniProt Q14671 828-1176, S1079A;N1080V;E1083K)
# Procedure, shortened: as §1
# PUM1 PUF domain R6-YRS = target: T2, PUM1 PUF domain R6-YRS (Homo sapiens, UniProt Q14671 828-1176, N1043Y;Y1044R;Q1047S)
# T2 sequence: T1 sequence with R216Y, W217R, K220S
# Procedure, shortened: as §1
# PUM1 PUF domain R2-VHP, sequence (Q14671 828-1176 N899V/Y900H/Q903P): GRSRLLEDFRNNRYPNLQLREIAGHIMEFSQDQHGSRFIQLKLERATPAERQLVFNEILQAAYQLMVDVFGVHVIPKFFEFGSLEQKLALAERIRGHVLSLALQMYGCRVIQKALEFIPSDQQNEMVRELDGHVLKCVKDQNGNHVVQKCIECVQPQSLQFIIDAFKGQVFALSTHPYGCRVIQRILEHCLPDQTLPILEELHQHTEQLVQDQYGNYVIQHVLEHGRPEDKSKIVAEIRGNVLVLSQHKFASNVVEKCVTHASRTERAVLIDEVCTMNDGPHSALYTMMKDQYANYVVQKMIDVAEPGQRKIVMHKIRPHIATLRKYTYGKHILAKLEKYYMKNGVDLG
# PUM1 PUF domain R2-IWD, sequence (Q14671 828-1176 N899I/Y900W/Q903D): as the sequence (Q14671 828-1176 N899V/Y900H/Q903P) above, with V72I, H73W, P76D counted along it
# PUM1 PUF domain R4-MNG, sequence (Q14671 828-1176 N971M/H972N/Q975G): as the sequence (Q14671 828-1176 N899V/Y900H/Q903P) above, with V72N, H73Y, P76Q, N144M, H145N, Q148G counted along it
# PUM1 PUF domain R5-EVC, sequence (Q14671 828-1176 C1007E/R1008V/Q1011C): as the sequence (Q14671 828-1176 N899V/Y900H/Q903P) above, with V72N, H73Y, P76Q, C180E, R181V, Q184C counted along it
# PUM1 PUF domain R2-VFR, sequence (Q14671 828-1176 N899V/Y900F/Q903R): as the sequence (Q14671 828-1176 N899V/Y900H/Q903P) above, with H73F, P76R counted along it
sequence,measurement,setting,value
GGCUAGAACUAGUGGAUCCCCCGGCGCCCGGCGGCUCGAGCCCGGGUAAGUGUAAAAAGUCUGCAUGCCGCCGGGCGCCAUGCCUGCAGGUCGACUCUAGAAAACAUG,binding signal,PUM1 PUF domain R2-IWD,2.12 log2 enrichment (interaction score)
same,binding signal,PUM1 PUF domain R2-VFR,5.64 log2 enrichment (interaction score)
same,binding signal,PUM1 PUF domain R2-VHP,2.73 log2 enrichment (interaction score)
GGCUAGAACUAGUGGAUCCCCCGGCGCCCGGCGGCUCGAGCCCGGGUAAGUGUAUAUAGUCUGCAUGCCGCCGGGCGCCAUGCCUGCAGGUCGACUCUAGAAAACAUG,binding signal,PUM1 PUF domain R4-SPV,3.71 log2 enrichment (interaction score)
same,binding signal,PUM1 PUF domain R4-ARM,1.47 log2 enrichment (interaction score)
GGCUAGAACUAGUGGAUCCCCCGGCGCCCGGCGGCUCGAGCCCGGGUAAGUGUAAAUUGUCUGCAUGCCGCCGGGCGCCAUGCCUGCAGGUCGACUCUAGAAAACAUG,binding signal,PUM1 PUF domain R1-RTR,2.2 log2 enrichment (interaction score)
GGCUAGAACUAGUGGAUCCCCCGGCGCCCGGCGGCUCGAGCCCGGGUAAGUGUCAAUAGUCUGCAUGCCGCCGGGCGCCAUGCCUGCAGGUCGACUCUAGAAAACAUG,binding signal,PUM1 PUF domain R5-RYR,4.57 log2 enrichment (interaction score)
same,binding signal,PUM1 PUF domain R5-KYV,5.44 log2 enrichment (interaction score)
GGCUAGAACUAGUGGAUCCCCCGGCGCCCGGCGGCUCGAGCCCGGGUAAGUCUAAAUAGUCUGCAUGCCGCCGGGCGCCAUGCCUGCAGGUCGACUCUAGAAAACAUG,binding signal,PUM1 PUF domain R7-RRS,4.47 log2 enrichment (interaction score)
GGCUAGAACUAGUGGAUCCCCCGGCGCCCGGCGGCUCGAGCCCGGGUAAGUGUACAUAGUCUGCAUGCCGCCGGGCGCCAUGCCUGCAGGUCGACUCUAGAAAACAUG,binding signal,PUM1 PUF domain R4-MNG,2.1 log2 enrichment (interaction score)
same,binding signal,PUM1 PUF domain R4-ARM,2.37 log2 enrichment (interaction score)
GGCUAGAACUAGUGGAUCCCCCGGCGCCCGGCGGCUCGAGCCCGGGUAAGUGUAAUUAGUCUGCAUGCCGCCGGGCGCCAUGCCUGCAGGUCGACUCUAGAAAACAUG,binding signal,PUM1 PUF domain R3-EYE,5.03 log2 enrichment (interaction score)
same,binding signal,PUM1 PUF domain R3-CRD,1.14 log2 enrichment (interaction score)
GGCUAGAACUAGUGGAUCCCCCGGCGCCCGGCGGCUCGAGCCCGGGUAAGUGUAAAUAGUCUGCAUGCCGCCGGGCGCCAUGCCUGCAGGUCGACUCUAGAAAACAUG,binding signal,PUM1 PUF domain R3-TYW,5.67 log2 enrichment (interaction score)
same,binding signal,PUM1 PUF domain R4-SPV,1.64 log2 enrichment (interaction score)
same,binding signal,PUM1 PUF domain R5-RYR,2.49 log2 enrichment (interaction score)
same,binding signal,PUM1 PUF domain R6-RWK,6.43 log2 enrichment (interaction score)
same,binding signal,PUM1 PUF domain R3-EYE,2.67 log2 enrichment (interaction score)
same,binding signal,PUM1 PUF domain R5-KYV,4.2 log2 enrichment (interaction score)
same,binding signal,PUM1 PUF domain R8-IWR,3.98 log2 enrichment (interaction score)
same,binding signal,PUM1 PUF domain R4-PTC,3.57 log2 enrichment (interaction score)
same,binding signal,PUM1 PUF domain R4-ARM,4.11 log2 enrichment (interaction score)
same,binding signal,PUM1 PUF domain R3-CRD,5 log2 enrichment (interaction score)
same,binding signal,PUM1 PUF domain R4-SNY,2.33 log2 enrichment (interaction score)
GGCUAGAACUAGUGGAUCCCCCGGCGCCCGGCGGCUCGAGCCCGGGUAAGUGUUAAUAGUCUGCAUGCCGCCGGGCGCCAUGCCUGCAGGUCGACUCUAGAAAACAUG,binding signal,PUM1 PUF domain R5-RYR,4.47 log2 enrichment (interaction score)
same,binding signal,PUM1 PUF domain R5-KYV,4.52 log2 enrichment (interaction score)
GGCUAGAACUAGUGGAUCCCCCGGCGCCCGGCGGCUCGAGCCCGGGUAAGUGUGAAUAGUCUGCAUGCCGCCGGGCGCCAUGCCUGCAGGUCGACUCUAGAAAACAUG,binding signal,PUM1 PUF domain R5-EVC,3.25 log2 enrichment (interaction score)
same,binding signal,PUM1 PUF domain R5-RYR,2.14 log2 enrichment (interaction score)
GGCUAGAACUAGUGGAUCCCCCGGCGCCCGGCGGCUCGAGCCCGGGUAAGUUUAAAUAGUCUGCAUGCCGCCGGGCGCCAUGCCUGCAGGUCGACUCUAGAAAACAUG,binding signal,PUM1 PUF domain R7-RRS,4.29 log2 enrichment (interaction score)
same,binding signal,PUM1 PUF domain R7-AVK,4.11 log2 enrichment (interaction score)
GGCUAGAACUAGUGGAUCCCCCGGCGCCCGGCGGCUCGAGCCCGGGUAAGUGUAAAUCGUCUGCAUGCCGCCGGGCGCCAUGCCUGCAGGUCGACUCUAGAAAACAUG,binding signal,PUM1 PUF domain R1-RTR,1.13 log2 enrichment (interaction score)
GGCUAGAACUAGUGGAUCCCCCGGCGCCCGGCGGCUCGAGCCCGGGUAAGCGUAAAUAGUCUGCAUGCCGCCGGGCGCCAUGCCUGCAGGUCGACUCUAGAAAACAUG,binding signal,PUM1 PUF domain R8-IWR,5.25 log2 enrichment (interaction score)
GGCUAGAACUAGUGGAUCCCCCGGCGCCCGGCGGCUCGAGCCCGGGUAAGUGAAAAUAGUCUGCAUGCCGCCGGGCGCCAUGCCUGCAGGUCGACUCUAGAAAACAUG,binding signal,PUM1 PUF domain R6-YRS,3.7 log2 enrichment (interaction score)
